PubChem BioAssay (NCATS)
Inconclusive results are not listed. Entries that show only a call come without a potency. Activity calls are given as the source filed them. Calls come from the whole dose curve; as a rule, active = well fitted cell-killing curve with a large enough effect; inconclusive = small, poorly fitted or top-dose-only effect, or effect the other way; inactive = no such curve, though single readings can be large or run the other way. Non-standard residues stand in square brackets, D forms with d. Residues, ends and D or L forms follow the SMILES beside them. *: point of attachment. Sta = CC(C)C[C@H](N)[C@@H](O)CC(=O)O; Isovaleryl = CC(C)CC(=O)*

Assay: Quantitative High-Throughput drug screen in 47 multiple myeloma cell lines against the NCATS MIPE library collection: XG6_PLB cell viability assay (AID 1919865); note: nearly all actives have a fitted effect of over 40% in size
Details: XG6 myeloma viability, CellTiter-Glo ATP luminescence, 48 h; series mostly up to 45.8 µM
Excerpt: PI: Beverly A. Mock Ph.D.
Laboratory of Cancer Biology and Genetics,
Center for Cancer Research, National Cancer Institute,
National Institute of Health, Bethesda, Maryland
Drug resistance and disease progression are common in multiple myeloma (MM) patients, underscoring the need for new therapeutic combinations. […] We hypothesized that effective combinations would reduce MYC expression and enhance p16 activity. […] These preclinical data identify potentially useful drug combinations for evaluation in drug-resistant MM and reveal potential mechanisms of combined drug sensitivity.
Described herein is the primary MIPE qHTS used to cherrypick compounds. Validated compounds were then further tested for potential synergistic activiy.
[1] Peat TJ, Gaikwad SM, Dubois W, Gyabaah-Kessie N, Zhang S, Gorjifard S, Phyo Z, Andres M, Hughitt VK, Simpson RM, Miller MA, Girvin AT, Taylor A, Williams D, D'Antonio N, Zhang Y, Rajagopalan A, Flietner E, Wilson K, Zhang X, Shinn P, Klumpp-Thomas C, McKnight C, Itkin Z, Chen L, Kazandijian D, Zhang J, Michalowski AM, Simmons JK, Keats J, Thomas CJ, Mock BA. Drug combinations identified by high-throughput screening promote cell cycle transition and upregulate Smad pathways in myeloma. Cancer Lett. 2023 Aug 1;568:216284. doi: 10.1016/j.canlet.2023.216284. Epub 2023 Jun 24. PMID: 37356470; PMCID: PMC10408729.
SEQUENCE No. (e.g., 1, 2, 3, etc.); […] (e.g., Cells, Incubation, Reagent, etc.); VALUE and DESCRIPTION.
1; Cells; 5 uL; white, solid bottom 1536-well Greiner assay plate.
2; Compounds; 23 nL; Kalypsis pin tool (Wako USA) equipped with a 1536-well pin head to transfer to the assay plates.
3; Incubation; 48 hours; 37C incubation.
4; Reagent;5uL; CellTiter Glo (Promega).
5; Detector; 425V; Luminescence; Viewlux PerkinElmer.
NOTES (numbers refer to Sequence numbers above)
1. The cell-based screening methods employed in this study were like those previously published. Briefly, the corresponding myeloma cell lines were screened in 1,536-well plates with 500 cells, 5-uL per well for inhibition of cell viability (assessed by measuring ATP levels with CellTiterGlo).
2. NCATS MIPE 4.0 library of approved and investigational drugs were added using the Kalypsis pin tool. Wells treated with DMSO only for 100% viability and media only for 0% viability were used as controls.
3. The assay plates were covered and incubated for 48 hours in a 37C, 5% CO2 incubator with controlled humidity.
4. After 48 hours, CellTilter-GloTM luminescent substrate mix (Promega) reagent was added to the assay plate and plates we incubated for 5 min at room temperature.
5. Signal was measured as median relative luminescence units on a ViewLux (PerkinElmer) multiplate reader.
[1] Heske CM, Davis MI, Baumgart JT, Wilson K, Gormally MV, Chen L, Zhang X, Ceribelli M, Duveau DY, Guha R, Ferrer M, Arnaldez FI, Ji J, Tran HL, Zhang Y, Mendoza A, Helman LJ, Thomas CJ. Matrix Screen Identifies Synergistic Combination of PARP Inhibitors and Nicotinamide Phosphoribosyltransferase (NAMPT) Inhibitors in Ewing Sarcoma. Clin Cancer Res. 2017 Dec 1;23(23):7301-7311. doi: 10.1158/1078-0432.CCR-17-1121. Epub 2017 Sep 12. PMID: 28899971; PMCID: PMC6636827.
Potency is the fitted concentration of half-maximal effect.

Q: For CCOC(=O)C(C)Oc1cccc2c(=O)n(CC(=O)Nc3ccc4c(c3)OCCO4)ccc12 (stereo not given), which Potency is on record?
A: inactive

Q: With Cc1cc2c(s1)Nc1ccccc1N=C2N1CCN(C)CC1 as the molecule, how does the Potency read?
A: inactive

Q: For O=C(NCCO[N+](=O)[O-])c1cccnc1, which Potency is on record?
A: inactive

Q: With COc1cc(Nc2c(C#N)cnc3cc(OCCCN4CCN(C)CC4)c(OC)cc23)c(Cl)cc1Cl as the molecule, how does the Potency read?
A: 1.32 µM (active)

Q: With O=c1c(O)c(-c2cc(O)c(O)c(O)c2)oc2cc(O)cc(O)c12 as the molecule, how does the Potency read?
A: inactive

Q: With CCCCCCCCCCCCCCCCCCCCCCO as the molecule, how does the Potency read?
A: inactive

Q: For COCCCN1CCC(NC(=O)c2cc(Cl)c(N)c3c2OCC3)CC1, which Potency is on record?
A: 5.9 µM (active)

Q: With CC(C)CC(=O)N[C@H](C(=O)N[C@H](C(=O)N[C@@H](CC(C)C)[C@@H](O)CC(=O)N[C@@H](C)C(=O)N[C@@H](CC(C)C)[C@@H](O)CC(=O)O)C(C)C)C(C)C (Isovaleryl-VV[Sta]A[Sta]-OH) as the molecule, how does the Potency read?
A: inactive

Q: With COc1ccccc1N1CCN(CCN(C(=O)C2CCCCC2)c2ccccn2)CC1 as the molecule, how does the Potency read?
A: 1.48 µM (active)

Q: With C[C@@H](c1ncncc1F)[C@](O)(Cn1cncn1)c1ccc(F)cc1F as the molecule, how does the Potency read?
A: 5.26 µM (active)

Q: For c1ccc2[nH]c(-c3cscn3)nc2c1, which Potency is on record?
A: inactive

Q: Which Potency does the source give for Nc1ccn([C@@H]2O[C@H](CO)[C@@H](O)C2O)c(=O)n1 (stereo not given in full) here?
A: inactive

Q: With NC(=NCc1ccccc1)NC(=O)c1nc(Cl)c(N)nc1N as the molecule, how does the Potency read?
A: 0.935 µM (active)

Q: Which Potency does the source give for O=P(O)(O)C(O)(Cn1ccnc1)P(=O)(O)O here?
A: inactive

Q: Which Potency does the source give for Nc1ncn([C@H]2C[C@H](O)[C@@H](CO)O2)c(=O)n1 here?
A: 0.833 µM (active)

Q: Which Potency does the source give for O=C(O)c1cccnc1Nc1cccc(C(F)(F)F)c1 here?
A: inactive

Q: For Nc1ccc(S(N)(=O)=O)cc1, which Potency is on record?
A: inactive

Q: For CCN(CC)CCOc1ccc(Cc2ccccc2)cc1, which Potency is on record?
A: inactive

Q: With O=c1c(O)c(-c2ccc(O)cc2O)oc2cc(O)cc(O)c12 as the molecule, how does the Potency read?
A: inactive

Q: With CCOC(=O)c1c(C)n(C)c2ccc(O)cc12 as the molecule, how does the Potency read?
A: inactive

Q: With CCN(CC)C(=S)SSC(=S)N(CC)CC as the molecule, how does the Potency read?
A: 0.001 µM (active)

Q: With CCc1nc(N)nc(N)c1-c1ccc(Cl)cc1 as the molecule, how does the Potency read?
A: inactive

Q: With CCOC(=O)C1=C(O)C(=O)N(Cc2ccccc2)C1 as the molecule, how does the Potency read?
A: inactive

Q: For CC(C)c1nc(CN(C)C(=O)N[C@H](C(=O)N[C@@H](Cc2ccccc2)C[C@H](O)[C@H](Cc2ccccc2)NC(=O)OCc2cncs2)C(C)C)cs1, which Potency is on record?
A: inactive

Q: Which Potency does the source give for Cc1cc(=O)c2c(O)c3c(O)cc(=O)c4c3c3c(cc(O)c1c23)C(C)(C)C=4O here?
A: 0.743 µM (active)

Q: For Nc1nc(Cl)nc2c1ncn2[C@H]1C[C@H](O)[C@@H](CO)O1, which Potency is on record?
A: 0.935 µM (active)

Q: For Cc1ccc(S(=O)(=O)NC(=O)NN2CC3CCCC3C2)cc1 (stereo not given), which Potency is on record?
A: 20.9 µM (active)

Q: With C=CCc1cc(OC)c(O)c(C(=O)NCCO)c1 as the molecule, how does the Potency read?
A: inactive

Q: For O=C(c1ccccc1)c1ccc2n1CCC2C(=O)O (stereo not given), which Potency is on record?
A: 9.35 µM (active)

Q: Which Potency does the source give for CN(c1nccc(=O)[nH]1)C1CCN(c2nc3ccccc3n2Cc2ccc(F)cc2)CC1 here?
A: 18.7 µM (active)

Q: With Oc1ccc2ccccc2c1SSc1c(O)ccc2ccccc12 as the molecule, how does the Potency read?
A: 10.5 µM (active)

Q: Which Potency does the source give for O=C(OC1C[C@H]2CC[C@@H](C1)[N+]21CCCC1)C(O)(c1ccccc1)c1ccccc1 (stereo not given in full) here?
A: inactive

Q: Which Potency does the source give for O=C(O)c1cc(=O)c2c(OCC(O)COc3cccc4oc(C(=O)O)cc(=O)c34)cccc2o1 here?
A: inactive

Q: Which Potency does the source give for O=c1oc2cc(O)ccc2s1 here?
A: inactive

Q: Which Potency does the source give for C[C@]12CCC(=O)C=C1CC[C@@H]1[C@H]2[C@@H](O)C[C@@]2(C)[C@H]1CC[C@]2(O)C(=O)CO here?
A: 18.7 µM (active)

Q: Which Potency does the source give for Cc1cc(=O)oc2cc(O)ccc12 here?
A: inactive

Q: With Nc1cccc2c1CN(C1CCC(=O)NC1=O)C2=O (stereo not given) as the molecule, how does the Potency read?
A: inactive

Q: For Cc1ccc(Nc2nccc(N(C)c3ccc4c(C)n(C)nc4c3)n2)cc1S(N)(=O)=O, which Potency is on record?
A: 11.8 µM (active)

Q: For C=C(c1ccc(C(=O)O)cc1)c1cc2c(cc1C)C(C)(C)CCC2(C)C, which Potency is on record?
A: inactive

Q: For COC(=O)C1=C(C)NC(C)=C(C(=O)OC(C)C)C1c1cccc2nonc12 (stereo not given), which Potency is on record?
A: 5.9 µM (active)
